KCNQ2 inh = inhibitors of rat KCNQ2 potassium channel. B-score at 10 µM. CHO-K1 KCNQ2, FluxOR thallium flux, 20 min; active compounds read low. 1.1% of 310,000 active. O88943;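 active means fluorescence ratio B-score at most minus 3 library SDs, with starting brightness B-score within 2 library SDs, cut at about -5.5 in these data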
Target sequence (O88943 whole entry, looked up): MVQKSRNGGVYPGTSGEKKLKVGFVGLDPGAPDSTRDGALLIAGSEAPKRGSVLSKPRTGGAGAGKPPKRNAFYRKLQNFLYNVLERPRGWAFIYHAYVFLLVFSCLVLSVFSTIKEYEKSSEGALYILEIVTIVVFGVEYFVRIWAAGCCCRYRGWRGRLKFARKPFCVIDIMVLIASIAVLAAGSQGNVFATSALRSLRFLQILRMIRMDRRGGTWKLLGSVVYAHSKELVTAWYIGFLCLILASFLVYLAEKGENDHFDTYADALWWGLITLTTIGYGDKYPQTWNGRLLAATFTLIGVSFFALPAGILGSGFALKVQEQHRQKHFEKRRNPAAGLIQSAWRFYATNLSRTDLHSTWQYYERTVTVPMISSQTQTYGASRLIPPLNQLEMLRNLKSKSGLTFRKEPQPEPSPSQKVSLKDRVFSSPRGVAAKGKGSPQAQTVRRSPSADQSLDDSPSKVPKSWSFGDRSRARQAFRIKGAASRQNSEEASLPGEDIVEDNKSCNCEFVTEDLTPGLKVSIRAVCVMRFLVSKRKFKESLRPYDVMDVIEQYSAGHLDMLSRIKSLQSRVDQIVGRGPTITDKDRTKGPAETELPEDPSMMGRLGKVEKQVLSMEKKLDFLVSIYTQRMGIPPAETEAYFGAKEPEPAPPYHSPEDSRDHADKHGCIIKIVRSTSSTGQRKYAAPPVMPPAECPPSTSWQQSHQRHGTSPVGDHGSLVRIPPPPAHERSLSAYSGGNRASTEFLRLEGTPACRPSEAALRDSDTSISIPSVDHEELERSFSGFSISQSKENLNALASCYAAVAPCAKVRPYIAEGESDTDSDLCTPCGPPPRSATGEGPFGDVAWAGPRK
KCNQ2 enhance = potentiators of rat KCNQ2 potassium channel. AID 2239. 0.54% of 310,000 active. CHO-K1 KCNQ2, FluxOR thallium flux fluorescence; active compounds read high. O88943. B-score at 10 µM;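 active means fluorescence ratio B-score at least 3 SD of library B-scores, with initial fluorescence B-score within 3 of them, cut at about 5.3 in these data; same plate scores as AID 2156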;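 further: B-score of peak minus minimum over baseline fluorescence ratio after K+ and Tl+ stimulus; positive B-score means potentiation of KCNQ2 with more thallium influx and brighter signal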
Large screens that a line does not name were inactive. A selection: hits, their analogues and other compounds. The true share with any hit is near 1.6%.

CC(NC(=O)c1ccc(Br)cc1)C(=O)NC1=NCCS1 (centres undefined)	KCNQ2 enhance 7.4
COCCC(=O)N1CCCC(C(=O)c2ccc(C(F)(F)F)cc2)C1 (centres undefined)	KCNQ2 enhance 6.77
CCOc1ccc(N2C(=O)Nc3ccccc3C2(O)C(=O)NCc2ccc3c(c2)OCO3)cc1 (centres undefined)	none
CCC1CCCCN1C(=S)NC(=O)c1ccc([N+](=O)[O-])cc1 (centres undefined)	KCNQ2 enhance 7.84
COCCN1CCN(C(=O)c2cc(COc3cc(C)ccc3C)on2)CC1	none
Cc1ccc(C2=NOC(C)(c3nnc(-c4cccc(Cl)c4)o3)C2)cc1 (centres undefined)	none (no result: KCNQ2 enhance)
Nc1c2c(nc3ccc(Br)cc13)N(C1CCCCC1)CC2	KCNQ2 inh -5.85
O=C(O)C1Cc2c([nH]c3ccccc23)C(c2ccc3c(c2)OCO3)N1 (centres undefined)	none (no result: KCNQ2 enhance)
COc1cc(OC)c2cc(C(=O)N[C@@H](Cc3ccccc3)C(=O)O)n(C)c2c1	none
CCCn1nc(NC(C)=O)c2cc3cccc(C)c3nc21	none
CCc1ccc(/C=C/C(=O)C2C(=O)c3ccccc3C2=O)cc1	none
CCOC(=O)c1c(C)nc2c(c(SC)nn2-c2ccccc2)c1N	none
Cc1ccc(S(=O)(=O)NCC2COc3ccccc3O2)cc1 (centres undefined)	none (no result: KCNQ2 enhance)
O=C(O)c1ccccc1C(=O)Nc1ccc(Oc2cccc3ccccc23)cc1	none
COc1ccc(CC(=O)N/N=C(\C)c2cccc(NC(=O)C3CC3)c2)cc1	none
O=C(Cn1c(=O)c2cccn2c2cccnc21)N1CCN(c2ccc(Cl)cc2)CC1	KCNQ2 inh -7.6
Cc1cc(C(=O)Cn2c(CO)nc3ccccc32)c(C)n1C	none
COc1cccc(CNCc2ccc(OC)c3ccccc23)c1OC	none
CCOC(=O)Cn1nc(-c2ccccc2)c2ccccc2c1=O	none
C=CCNC(=S)NN=C1CCCCCCC1	none (no result: KCNQ2 enhance)
CCOc1ccc(C2C(C(=O)OC)=CN(C(C)c3ccccc3)C=C2C(=O)OC)cc1 (centres undefined)	KCNQ2 inh -7.4
O=C(Nc1ccc(F)cc1)/C(=C1/CCCCCN1)[N+](=O)[O-]	none (no result: KCNQ2 enhance)
Cc1ccccc1Nc1nc(N)nc(CCl)n1	none (no result: KCNQ2 enhance)
CC(C)CN(CC(C)C)C1=N/C(=C\c2ccco2)C(=O)N1c1ccccc1	KCNQ2 inh -7.36
COC(=O)N(NC(=O)C(O)(c1ccccc1)c1ccccc1)c1ccc(C)cc1	KCNQ2 inh -5.9
N/C(Cc1ccc(Cl)cc1Cl)=N\OC(=O)c1ccccc1	none
C=C(C)CNC(=S)N1CCN(C(c2ccccc2)c2ccccc2)CC1	none (no result: KCNQ2 enhance)
COc1ccc(/C=N/NC(=O)c2cccnc2)cc1	none (no result: KCNQ2 enhance)
O=C(O)[C@@H]1CCCN1C(=O)CCc1c[nH]c2ccccc12	none (no result: KCNQ2 enhance)
COC(=O)c1cc(-c2c(-c3ccc4c(c3)OCO4)noc2-c2ccsc2)cc([N+](=O)[O-])c1	none (no result: KCNQ2 enhance)
Cc1ccc(C)c(N=Nc2nc3ccccc3n2C)c1	KCNQ2 inh -6
CCCn1c2ccccc2c2cnn(CC(=O)N3CCOCC3)c(=O)c21	none
Cc1ccc(S(=O)(=O)C2(C(=O)N3CCN(c4ccccc4F)CC3)CC2)cc1	none (no result: KCNQ2 enhance)
Cc1ccc(/C=C/C(=O)c2ccccc2O)cc1	none (no result: KCNQ2 enhance)
Cn1c(=O)c2c(SCC(=O)N3CCOCC3)nc(C3CCCCC3)nc2n(C)c1=O	none
CN1CCN(/N=C/c2c3ccccc3c(Cl)c3ccccc23)CC1	KCNQ2 inh -7.1
CN(CCOc1ccc(Cl)cc1)C(=O)c1cc(-c2ccco2)nc2ccccc12	KCNQ2 inh -13
Cc1sc2ncn(-n3c(C)ccc3C)c(=O)c2c1C	KCNQ2 inh -5.7
CCOC(=O)c1nnn(CC(=O)N2N=C(c3ccccc3)CC2c2ccccc2)c1C(=O)OCC (centres undefined)	none
CCCCCOc1ccc(/C=C/c2c([N+](=O)[O-])c(=O)n(C)c(=O)n2C)cc1	none
CCOc1ccc(S(=O)(=O)NCCC(=O)NCC(c2cccs2)N2CCOCC2)cc1 (centres undefined)	none
CC1(c2ccc([N+](=O)[O-])cc2)Nc2ccccc2S1 (centres undefined)	none (no result: KCNQ2 enhance)
Cc1cccc(NCc2cccc3ccccc23)n1	KCNQ2 inh -5.9
N#Cc1c(-c2ccccc2)c(-c2ccccc2)n(Cc2ccco2)c1NC(=O)c1cccs1	KCNQ2 inh -6.3
COC(=O)c1ccc(COc2ccccc2/C=C(\C#N)C(=O)Nc2c(C)cc(C)cc2C)cc1	KCNQ2 inh -7.24
Cc1cccc(C)c1NC(=O)CN(C)C(=O)c1ccccc1C(=O)N(C)Cc1ccccc1	KCNQ2 inh -6.6
c1ccc(Oc2cccc(OCCCCSc3ncccn3)c2)cc1	KCNQ2 inh -6.16
CC1(C)CC(=O)C2=C(C1)OC1=C(C2)C(=O)CC(C)(C)C1	KCNQ2 inh -6
O=S(=O)(NCCSCc1c(Cl)cccc1Cl)c1ccc2c(c1)OCCO2	KCNQ2 inh -6.8
O=S(=O)(NCc1cn2ccsc2n1)c1ccc2c(c1)OCCO2	none (no result: KCNQ2 enhance)
O=C(CSc1nc(=O)n2ccccc2n1)OCc1ccccc1	none
c1ccc(CC2CCN(C3=Nc4cccc5cccc3c45)CC2)cc1	KCNQ2 inh -6
COc1ccc(OC)c(NC(=O)CSc2nnc(CNC(=O)c3cccs3)o2)c1	none
CCOc1cc(C2NC(=O)NC(C)=C2C(=O)OCC2CCCCC2)ccc1O (centres undefined)	none
CCn1c(=O)c(C(=O)NCc2ccccc2OC)c(O)c2ccccc21	none (no result: KCNQ2 enhance)
CCN=C(NCC)SC1CC(=O)N(c2cccc(OC)c2)C1=O (centres undefined)	KCNQ2 inh -5.8
Cc1cc(SCC(=O)c2cccs2)n2nc(C)c(-c3ccc(Cl)cc3)c2n1	none
O=C(Nc1nnc(SCc2ccc(F)cc2)s1)c1cccnc1Cl	none (no result: KCNQ2 enhance)
COc1ccc(-c2cn(-c3ccccc3)nc2C(=O)O)cc1OC	none
Cc1ccc(C(=O)CCS(=O)(=O)c2ccc(F)cc2)cc1	KCNQ2 inh -6.29
Cc1cc(C)c(OCC(=O)OCC(=O)NCCC2=CCCCC2)c(C)c1	none (no result: KCNQ2 enhance)
O=C(NNC(=O)c1cc(-c2ccccc2)nc2ccccc12)Nc1cccc(Cl)c1	KCNQ2 inh -6.3
Cc1cc(-c2nnc3n2N=C(c2ccc(F)cc2)CS3)n[nH]1	none
O=S(=O)(NCCSCc1ccc(Cl)cc1Cl)c1ccc2c(c1)OCCO2	none (no result: KCNQ2 enhance)
COc1ccccc1NC(=O)C(C)OC(=O)/C(=C/c1ccccc1)NC(C)=O (centres undefined)	none (no result: KCNQ2 enhance)
C(=C\n1nnc2ccccc21)/c1ccc[nH]1	none
OCCN1CCN(CC(O)COc2ccc(Cl)cc2)CC1 (centres undefined)	none
COc1ccccc1CNC(=O)C1=C(C)C(=O)OC12CCC(C)CC2 (centres undefined)	none (no result: KCNQ2 enhance)
COc1cccc(C(C(=O)NC(C)(C)C)N(C(=O)CCC(=O)Nc2cc(C)on2)c2ccc3c(c2)OCCO3)c1OC (centres undefined)	none (no result: KCNQ2 enhance)
COc1cc(N/N=C(\C)c2ccc(O)c(C)c2)nc(-c2ccccc2)n1	none (no result: KCNQ2 enhance)
CCCCn1c(N)c(N(CCOC)C(=O)c2ccc(-n3c(C)ccc3C)cc2)c(=O)[nH]c1=O	none (no result: KCNQ2 enhance)
Cc1nn(-c2ccccc2)c2ncc(C(=O)c3cc(Cl)ccc3O)cc12	none (no result: KCNQ2 enhance)
COc1ccc(C(C)=O)c(Oc2cc(NN3CCCCC3)c([N+](=O)[O-])cc2[N+](=O)[O-])c1	none
Cc1onc(-c2ccccc2)c1C(=O)Nc1ccncc1	none

Screens (PubChem)
